# From PubChem BioAssay (EPA / NIEHS)
# Results filed as inconclusive are left out. Active and inactive are the calls of the source. How the source made its calls, unless noted: active means hit-call score of the fitted dose curve at least 0.9, where 1 is the maximum; inconclusive means response in the unintended direction; inactive means score below 0.9.
# Legend:
# [1] = target: bovine Gamma-Aminobutyric Acid Type A Receptor Agonist (GABAR Agonist), GABRA1 (gene 780973) (UniProt P08219); experiment: NVS_LGIC_bGABAR_Agonist: NovaScreen (NVS) Ligand-Gated Ion Channel Assay for bovine Gamma-Aminobutyric Acid Type A Receptor Agonist (GABAR Agonist) (AID 2283338)
# Method in brief: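 Radioligand binding to bovine cerebellar membranes in agonist format, read by filter-based scintillation counting after 1 h. Primary screen in duplicate at 25 uM, with actives followed in concentration series. Gain of signal versus DMSO.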
# [2] = target: Estrogen receptor (Homo sapiens) (UniProt P03372); experiment: OT_ER_ERaERa_1440: Odyssey Thera (OT) 24-hour HEK293T Protein-Complementation Assay for Estrogen Receptor-alpha/-alpha Homodimer (AID 2283349);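 further: hits raise fluorescence above DMSO for agonists and antagonists alike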
# Chain of Estrogen receptor (Homo sapiens) (P03372 whole entry, looked up, the tested form may be a part): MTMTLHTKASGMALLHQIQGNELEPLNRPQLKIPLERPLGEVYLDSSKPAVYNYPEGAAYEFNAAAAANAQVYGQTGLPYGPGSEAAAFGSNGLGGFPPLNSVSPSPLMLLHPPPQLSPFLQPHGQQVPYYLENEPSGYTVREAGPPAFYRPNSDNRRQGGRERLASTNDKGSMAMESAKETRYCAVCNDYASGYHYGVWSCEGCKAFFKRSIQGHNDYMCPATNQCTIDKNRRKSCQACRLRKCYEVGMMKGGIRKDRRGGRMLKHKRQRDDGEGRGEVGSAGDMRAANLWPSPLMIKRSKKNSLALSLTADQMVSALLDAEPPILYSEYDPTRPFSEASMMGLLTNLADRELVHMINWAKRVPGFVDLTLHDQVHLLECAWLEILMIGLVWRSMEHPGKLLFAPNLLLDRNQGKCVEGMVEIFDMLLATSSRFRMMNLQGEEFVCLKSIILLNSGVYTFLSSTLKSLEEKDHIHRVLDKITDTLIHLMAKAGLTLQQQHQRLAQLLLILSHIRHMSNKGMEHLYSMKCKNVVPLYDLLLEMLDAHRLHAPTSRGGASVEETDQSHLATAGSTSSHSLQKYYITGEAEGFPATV
# Method in brief: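 HEK293T, stable ERα LBD (aa 310-547) homodimer PCA; 24 h compound exposure; mean fluorescence intensity (nuclear for agonists, nuclear plus cytoplasmic for antagonists) vs vehicle; positive fitting direction, DMSO baseline.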
# [3] = target: Estrogen receptor (Homo sapiens) (UniProt P03372); experiment: OT_ER_ERaERa_0480: Odyssey Thera (OT) 8-hour HEK293T Protein-Complementation Assay for Estrogen Receptor-alpha/-alpha Homodimer (AID 2283351);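 further: rise in fluorescence from reassembled reporter fragments on ERα LBD homodimer in nucleus or whole cell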
# Method in brief: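 Cells were treated for 8 hours, then imaged on a laser scanning plate cytometer. Complementation of reporter fragments fused to the human ERα ligand-binding domain (residues 310-547) in HEK293T gave fluorescence, and gain of signal over vehicle was fitted.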
# [4] = target: Estrogen receptor (Homo sapiens) + Estrogen receptor beta (Homo sapiens) (UniProt P03372+Q92731); experiment: OT_ER_ERaERb_0480: Odyssey Thera (OT) 8-hour HEK293T Protein-Complementation Assay for Estrogen Receptor-alpha/-beta Heterodimer (AID 2283352)
# Chain of Estrogen receptor (Homo sapiens) + Estrogen receptor beta (Homo sapiens) (P03372 whole entry, looked up): as the sequence (P03372 whole entry, looked up, the tested form may be a part) above
# Chain of Estrogen receptor (Homo sapiens) + Estrogen receptor beta (Homo sapiens) (Q92731 whole entry, looked up): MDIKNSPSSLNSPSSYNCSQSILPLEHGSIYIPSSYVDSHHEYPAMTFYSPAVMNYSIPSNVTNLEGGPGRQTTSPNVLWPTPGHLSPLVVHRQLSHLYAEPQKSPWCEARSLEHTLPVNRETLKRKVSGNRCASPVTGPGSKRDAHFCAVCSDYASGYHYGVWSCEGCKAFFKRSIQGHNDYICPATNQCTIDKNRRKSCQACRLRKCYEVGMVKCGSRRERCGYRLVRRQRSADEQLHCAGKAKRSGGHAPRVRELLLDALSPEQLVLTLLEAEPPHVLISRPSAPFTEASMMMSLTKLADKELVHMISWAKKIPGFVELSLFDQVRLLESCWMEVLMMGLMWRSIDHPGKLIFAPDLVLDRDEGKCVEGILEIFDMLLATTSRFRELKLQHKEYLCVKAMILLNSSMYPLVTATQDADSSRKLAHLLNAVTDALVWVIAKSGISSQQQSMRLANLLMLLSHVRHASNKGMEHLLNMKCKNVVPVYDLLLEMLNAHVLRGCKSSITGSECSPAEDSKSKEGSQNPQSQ
# Method in brief: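 Compound added to HEK293T cells carrying split-reporter-tagged ER-alpha and ER-beta LBDs, incubated 8 hours, then imaged by laser scanning cytometer. Signal rise in nucleus, or nucleus and cytoplasm, over vehicle was fitted in the positive direction.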
# [5] = NVS_IC_rCaBTZCHL: NovaScreen (NVS) Ion Channel Assay for Calcium Channel, Type L, Benzothiazepine Site (CaBTZCHL) (AID 2283337)
# Method in brief: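 Test chemicals were added to rat cortical membranes and incubated 1.5 h with a tritiated or iodinated radioligand for the benzothiazepine site. Bound ligand was separated by filtration and counted. Actives from the 25 uM duplicate screen were retested in concentration series.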
# [6] = tested on: guinea pig Histamine Receptor (H2), gene 100729734; experiment: NVS_GPCR_gH2: NovaScreen (NVS) G Protein-Coupled Receptor Assay for guinea pig Histamine Receptor (H2) (AID 2283342)
# Method in brief: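 Guinea pig striatal membrane preparation with specific radioligand; bound counts measured by filtration and scintillation 1 h post-dosing, DMSO as baseline. Chemicals passing a 25 uM duplicate screen were titrated to a 50 uM maximum.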
# [7] = target: human Constitutive Androstane Receptor (CAR), NR1I3 (gene 9970) (UniProt Q14994); experiment: NVS_NR_hCAR_Antagonist: NovaScreen (NVS) Nuclear Receptor Binding Assay for human Constitutive Androstane Receptor Antagonism (CAR) (AID 2283344)
# Chain of human Constitutive Androstane Receptor (CAR), NR1I3 (gene 9970) (Q14994 whole entry, looked up): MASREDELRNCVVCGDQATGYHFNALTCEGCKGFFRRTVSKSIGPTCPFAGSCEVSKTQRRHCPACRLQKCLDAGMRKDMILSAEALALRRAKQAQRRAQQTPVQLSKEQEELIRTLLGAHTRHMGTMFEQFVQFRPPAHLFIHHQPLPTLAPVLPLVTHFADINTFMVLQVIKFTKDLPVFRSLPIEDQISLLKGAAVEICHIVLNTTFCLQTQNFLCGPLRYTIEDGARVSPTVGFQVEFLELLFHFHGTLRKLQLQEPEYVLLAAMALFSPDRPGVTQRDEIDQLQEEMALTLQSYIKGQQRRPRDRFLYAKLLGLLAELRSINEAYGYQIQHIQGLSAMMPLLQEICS
# Method in brief: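 Single 25 uM duplicate primary screen, with concentration-series follow-up on actives. Cell-free binding format run in antagonist mode, TR-FRET signal taken 1 h post-dose; activity is signal loss relative to DMSO.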
# [8] = target: bovine Estrogen Receptor (ER), ESR1 (gene 407238) (UniProt P49884); experiment: NVS_NR_bER: NovaScreen (NVS) Nuclear Receptor Binding Assay for bovine Estrogen Receptor (ER) (AID 2283345);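 further: actives lower the bound radioligand count which means they displace the ER ligand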
# Chain of bovine Estrogen Receptor (ER), ESR1 (gene 407238) (P49884 whole entry, looked up): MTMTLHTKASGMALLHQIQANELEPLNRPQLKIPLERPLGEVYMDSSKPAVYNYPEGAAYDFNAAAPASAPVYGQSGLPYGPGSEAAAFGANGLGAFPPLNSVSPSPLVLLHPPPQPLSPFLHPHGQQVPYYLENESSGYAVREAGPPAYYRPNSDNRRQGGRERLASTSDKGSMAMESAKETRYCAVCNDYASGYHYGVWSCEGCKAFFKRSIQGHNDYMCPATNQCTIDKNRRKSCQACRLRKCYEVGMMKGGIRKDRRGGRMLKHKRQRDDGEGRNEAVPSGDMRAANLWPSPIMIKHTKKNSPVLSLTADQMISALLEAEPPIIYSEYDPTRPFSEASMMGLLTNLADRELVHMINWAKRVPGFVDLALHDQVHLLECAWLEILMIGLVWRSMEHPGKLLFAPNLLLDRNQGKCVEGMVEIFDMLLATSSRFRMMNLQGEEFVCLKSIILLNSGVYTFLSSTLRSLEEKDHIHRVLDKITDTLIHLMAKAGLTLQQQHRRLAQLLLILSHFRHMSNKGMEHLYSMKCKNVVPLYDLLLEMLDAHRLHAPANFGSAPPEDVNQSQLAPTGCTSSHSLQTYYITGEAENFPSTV
# Method in brief: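 Cell-free radioligand binding with receptor from bovine uterine membranes, read by scintillation counting 18 h after dosing. Loss of specific binding was scored against DMSO; primary screen at 25 uM in duplicate, actives then run as concentration series.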
# [9] = target: Glutamate receptor ionotropic, kainate 1 (Rattus norvegicus) (UniProt P22756); experiment: NVS_IC_rKAR: NovaScreen (NVS) Ion Channel Assay for rat Kainic Acid Receptors (KAR) (AID 2283334; active means hit-call score of the fitted dose curve at least 0.9, where 1 is the maximum; inactive means score below 0.9)
# Chain of Glutamate receptor ionotropic, kainate 1 (Rattus norvegicus) (P22756 whole entry, looked up): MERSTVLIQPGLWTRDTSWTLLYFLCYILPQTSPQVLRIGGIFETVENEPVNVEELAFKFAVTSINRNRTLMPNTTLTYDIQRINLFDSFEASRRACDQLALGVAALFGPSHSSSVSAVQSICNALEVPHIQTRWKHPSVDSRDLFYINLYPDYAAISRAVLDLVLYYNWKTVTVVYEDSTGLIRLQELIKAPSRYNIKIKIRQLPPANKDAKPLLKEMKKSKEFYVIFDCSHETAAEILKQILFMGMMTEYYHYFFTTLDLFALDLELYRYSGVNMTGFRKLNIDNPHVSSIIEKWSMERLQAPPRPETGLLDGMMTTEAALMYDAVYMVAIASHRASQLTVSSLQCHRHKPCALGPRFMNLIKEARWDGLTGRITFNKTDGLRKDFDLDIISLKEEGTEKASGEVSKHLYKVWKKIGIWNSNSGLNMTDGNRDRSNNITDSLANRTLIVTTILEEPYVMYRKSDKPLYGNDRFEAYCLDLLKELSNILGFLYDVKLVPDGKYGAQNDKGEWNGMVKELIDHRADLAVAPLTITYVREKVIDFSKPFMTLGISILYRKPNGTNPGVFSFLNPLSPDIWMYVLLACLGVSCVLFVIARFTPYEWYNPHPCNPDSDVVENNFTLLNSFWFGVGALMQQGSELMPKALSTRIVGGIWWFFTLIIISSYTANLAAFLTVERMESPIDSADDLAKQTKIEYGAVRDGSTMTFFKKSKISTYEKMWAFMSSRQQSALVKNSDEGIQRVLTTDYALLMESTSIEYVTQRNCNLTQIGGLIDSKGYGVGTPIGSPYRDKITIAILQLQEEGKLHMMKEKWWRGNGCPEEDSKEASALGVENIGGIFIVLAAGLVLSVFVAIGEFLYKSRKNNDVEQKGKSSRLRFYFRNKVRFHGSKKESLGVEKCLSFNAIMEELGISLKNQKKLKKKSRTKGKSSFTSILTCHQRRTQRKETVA
# Method in brief: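 Rat forebrain membrane preparation incubated 1 h with radioligand and test chemical; bound signal read by filtration and scintillation. Single-concentration screen at 25 uM, then concentration series to 50 uM maximum.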
# [10] = target: Estrogen receptor (Homo sapiens) (UniProt P03372); experiment: NVS_NR_hER: NovaScreen (NVS) Nuclear Receptor Binding Assay for human Estrogen Receptor (ER) (AID 2283348)
# Method in brief: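 Cell-free MCF7-derived ER preparation, specific radioligand displaced by test compound, read by scintillation counting 18 h post-dosing. Duplicate single-point 25 uM screen, then concentration-response confirmation; DMSO baseline.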
# [11] = target: rat Peripheral-type Benzodiazepine Receptor (PBR), Tspo (gene 24230) (UniProt P16257); experiment: NVS_MP_rPBR: NovaScreen (NVS) Membrane Protein Assay for rat Peripheral-type Benzodiazepine Receptor (PBR) (AID 2283335)
# Chain of rat Peripheral-type Benzodiazepine Receptor (PBR), Tspo (gene 24230) (P16257 whole entry, looked up): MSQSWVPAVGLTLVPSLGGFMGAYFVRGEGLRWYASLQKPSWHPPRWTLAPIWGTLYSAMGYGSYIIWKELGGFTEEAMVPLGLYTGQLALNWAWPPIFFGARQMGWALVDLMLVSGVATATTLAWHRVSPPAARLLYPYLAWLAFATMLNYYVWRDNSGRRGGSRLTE
# Method in brief: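 Competitive displacement of specific radioligand from rat kidney membrane PBR, read by filtration and scintillation after 1 h. Compounds first tested at 25 uM in duplicate, then in concentration series; signal loss relative to DMSO.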
# [12] = target: rat Glutamate, MK-801 Agonist Site (GluNMDA_MK801), Grin1 (gene 24408) (UniProt P35439); experiment: NVS_LGIC_rGluNMDA_MK801_Agonist: NovaScreen (NVS) Ligand-Gated Ion Channel Assay for rat Glutamate, MK-801 Agonist Site (GluNMDA_MK801) (AID 2283340)
# Method in brief: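 Rat forebrain membrane preparation; MK-801-site radioligand binding read by filtration and scintillation after 1.5 h. Single-point 25 uM duplicate screen, followed by singleton concentration series to 50 uM max; DMSO baseline.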
# NCBI gene 100848466 = experiment: NVS_NR_bPR: NovaScreen (NVS) Nuclear Receptor Binding Assay for bovine Progextron Receptor (PR) (AID 2283343);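 on AC50: actives lower bound radioligand signal below DMSO meaning displacement of the label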
# Method in brief: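 Competitive radioligand binding with membranes from bovine uterus, scintillation read-out at 18 h post-dose. Compounds first tested in duplicate at 25 uM, then actives in concentration series; loss-of-signal relative to DMSO.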
# [13] = target: chimpanzee Androgen Receptor (AR), AR (gene 747460) (UniProt O97775); experiment: NVS_NR_cAR: NovaScreen (NVS) Nuclear Receptor Binding Assay for chimpanzee Androgen Receptor (AR) (AID 2283346);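 further: radioligand displacement from AR measured by scintillation counting in a cell-free assay; a loss of bound radioligand signal versus DMSO counts as binding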
# Chain of chimpanzee Androgen Receptor (AR), AR (gene 747460) (O97775 whole entry, looked up): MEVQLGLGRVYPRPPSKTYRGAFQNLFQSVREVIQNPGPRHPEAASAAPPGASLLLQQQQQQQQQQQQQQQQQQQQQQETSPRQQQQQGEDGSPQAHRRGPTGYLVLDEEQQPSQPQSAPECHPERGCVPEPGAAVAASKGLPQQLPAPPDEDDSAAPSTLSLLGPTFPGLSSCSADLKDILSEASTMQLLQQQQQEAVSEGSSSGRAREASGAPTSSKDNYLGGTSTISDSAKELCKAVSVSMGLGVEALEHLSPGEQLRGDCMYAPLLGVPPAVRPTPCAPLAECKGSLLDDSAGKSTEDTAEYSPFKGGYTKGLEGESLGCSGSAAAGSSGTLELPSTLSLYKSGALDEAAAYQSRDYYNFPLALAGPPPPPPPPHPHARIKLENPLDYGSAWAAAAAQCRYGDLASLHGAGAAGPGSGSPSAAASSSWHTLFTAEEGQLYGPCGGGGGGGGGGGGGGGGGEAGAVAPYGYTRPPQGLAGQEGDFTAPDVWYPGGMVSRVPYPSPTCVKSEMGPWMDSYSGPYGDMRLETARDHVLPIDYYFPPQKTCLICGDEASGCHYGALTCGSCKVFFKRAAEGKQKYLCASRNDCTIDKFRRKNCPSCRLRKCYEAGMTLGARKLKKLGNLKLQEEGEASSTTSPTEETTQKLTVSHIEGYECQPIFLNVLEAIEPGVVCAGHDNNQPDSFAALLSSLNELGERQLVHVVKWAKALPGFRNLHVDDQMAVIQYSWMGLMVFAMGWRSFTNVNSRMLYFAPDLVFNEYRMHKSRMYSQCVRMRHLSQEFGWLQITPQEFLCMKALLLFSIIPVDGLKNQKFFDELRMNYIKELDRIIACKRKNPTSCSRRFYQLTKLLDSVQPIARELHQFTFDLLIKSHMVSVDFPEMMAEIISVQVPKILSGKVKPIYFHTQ
# Method in brief: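 Cell-free competition binding with insect-cell (Sf9/Sf21) extracted chimpanzee AR; scintillation signal from lysate at 72 h. Screened in duplicate at 25 uM, then concentration-response for actives; fitting relative to DMSO.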
# [14] = target: human Peripheral-type Benzodiazepine Receptor (PBR), TSPO (gene 706) (UniProt P30536); experiment: NVS_MP_hPBR: NovaScreen (NVS) Membrane Protein Assay for human Peripheral-type Benzodiazepine Receptor (PBR) (AID 2283331);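 further: hits reduce radioligand binding relative to DMSO baseline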
# Chain of human Peripheral-type Benzodiazepine Receptor (PBR), TSPO (gene 706) (P30536 whole entry, looked up): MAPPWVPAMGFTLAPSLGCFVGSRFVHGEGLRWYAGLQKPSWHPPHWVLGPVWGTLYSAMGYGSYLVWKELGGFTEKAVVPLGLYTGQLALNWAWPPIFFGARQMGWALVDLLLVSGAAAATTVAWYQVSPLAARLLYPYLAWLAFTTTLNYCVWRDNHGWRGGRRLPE
# Method in brief: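 Cell-free binding to human colonic membrane preparations measured by filter-based scintillation counting after 1 h. Compounds first run at 25 uM in duplicate, then concentration series for actives; signal loss against DMSO baseline.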
# [15] = target: Small conductance calcium-activated potassium channel protein 1 (Rattus norvegicus) (UniProt P70606); experiment: NVS_IC_rKCaCh: NovaScreen (NVS) Ion Channel Assay for rat Potassium Channel, Ca2+ Act., VI (KCaCh) (AID 2283336)
# Method in brief: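 Filter-based scintillation counting of radioligand bound to rat forebrain membrane preparations, measured 1 h after compound addition. Primary screen used 25 uM in duplicate, with concentration-response follow-up; signal decrease relative to DMSO marks activity.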
# [16] = target: Voltage-gated inwardly rectifying potassium channel KCNH2 (Homo sapiens) (UniProt Q12809); experiment: NVS_IC_hKhERGCh: NovaScreen (NVS) Ion Channel Assay for human Potassium Channel ERG (KhERGCh) (AID 2283333)
# Method in brief: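 Membranes from CHO cells expressing human ERG; displacement of radioligand measured by filtration and scintillation after 0.75 h. Single-concentration duplicate screen at 25 uM, then concentration-response for actives; DMSO baseline.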
smiles,measurement,setting,value
Cc1cccc([N+](=O)[O-])c1C,outcome,[1],inactive
same,outcome,[2],inactive
same,outcome,[3],inactive
same,outcome,[4],inactive
CCc1c(C(=O)NN2CCCCC2)nn(-c2ccc(Cl)cc2Cl)c1-c1ccc(Br)cc1,outcome,[5],inactive
same,outcome,[6],inactive
same,outcome,[7],inactive
same,outcome,[8],inactive
same,outcome,[2],inactive
same,outcome,[3],inactive
same,outcome,[4],inactive
CCCCCCC(=O)OCC,outcome,[9],inactive
same,outcome,[8],inactive
same,outcome,[10],inactive
same,outcome,[2],inactive
same,outcome,[3],inactive
same,outcome,[4],inactive
CCCCC(CC)COC(=O)CC(C(=O)OCC(CC)CCCC)S(=O)(=O)O (stereo unspecified),AC50,[11],9.22 µM (active)
same,outcome,[12],inactive
same,AC50,NCBI gene 100848466,10.9 µM (active)
same,outcome,[8],inactive
same,AC50,[13],17.7 µM (active)
same,outcome,[10],inactive
same,outcome,[2],inactive
C=CCOC(=O)c1ccccc1C(=O)OCC=C,AC50,[14],25 µM (active)
same,outcome,[11],inactive
same,AC50,[13],14.5 µM (active)
same,AC50,[10],41.4 µM (active)
same,outcome,[2],inactive
same,AC50,[3],63.1 µM (active)
Nc1ccc2c(c1)C(=O)c1ccccc1C2=O,outcome,[14],inactive
same,AC50,[13],19.8 µM (active)
same,outcome,[10],inactive
same,outcome,[2],inactive
CC=Cc1ccc(O)c(OC)c1,AC50,[14],17.2 µM (active)
same,AC50,[11],3.55 µM (active)
same,outcome,[15],inactive
same,outcome,[10],inactive
same,AC50,[2],73.5 µM (active)
same,AC50,[3],57.6 µM (active)
Cc1cccc(Nc2cc(Cl)nc(SCC(=O)O)n2)c1C,AC50,[14],6.49 µM (active)
same,outcome,[8],inactive
same,outcome,[10],inactive
same,outcome,[2],inactive
same,outcome,[3],inactive
CC(C)c1ccc(C(=O)N=C(N)N)cc1S(C)(=O)=O,AC50,[14],12.3 µM (active)
same,outcome,[11],inactive
same,outcome,[12],inactive
same,outcome,[8],inactive
same,outcome,[2],inactive
same,outcome,[4],inactive
NC(=O)Cn1c(=O)cc(CCN2CCN(c3nccc4sccc34)CC2)c2ccc(F)cc21,AC50,[14],1.77 µM (active)
same,AC50,[11],1.6 µM (active)
same,AC50,[6],1.82 µM (active)
same,outcome,[2],inactive
same,outcome,[3],inactive
COc1ccc(S(=O)(=O)N2C(=O)[C@@](c3ccccc3OC)(N3C[C@H](O)C[C@H]3C(=O)N(C)C)c3cc(Cl)ccc32)c(OC)c1,AC50,[5],3.53 µM (active)
same,outcome,[8],inactive
same,AC50,[13],13.8 µM (active)
same,outcome,[10],inactive
same,outcome,[2],inactive
same,outcome,[3],inactive
O=C(N[C@@H](Cc1ccccc1)[C@@H](O)C(=O)N1C[C@@H](O)[C@@H](O)C1)c1cc2cc(Cl)ccc2[nH]1,outcome,[5],inactive
same,outcome,[2],inactive
same,outcome,[3],inactive
same,outcome,[4],inactive
Nc1ccccc1N,outcome,[14],inactive
same,outcome,[8],inactive
same,outcome,[2],inactive
same,outcome,[3],inactive
CN1CCN(Cc2cc(-c3ccc4[nH]c(=O)oc4c3)co2)[C@@H](c2ccc(F)cc2)C1,outcome,[16],inactive
same,AC50,[5],5.34 µM (active)
same,AC50,[6],0.445 µM (active)
same,outcome,[8],inactive
C=CCc1ccc(O)c(OC)c1,AC50,[13],21 µM (active)
same,outcome,[10],inactive
same,outcome,[2],inactive
same,outcome,[3],inactive
O=[N+]([O-])C(CO)(CO)CO,outcome,NCBI gene 100848466,inactive
same,outcome,[2],inactive
same,outcome,[3],inactive
